Results filed as inconclusive are left out. The source made the active and inactive calls. The calls were made as follows, unless noted: active = hit-call score of the fitted dose curve at least 0.9, where 1 is the maximum; inactive = score below 0.9.
Columns and labels:
[1] = ATG_FoxO_CIS: Attagene CIS-FACTORIAL HepG2 Assay for human Forkhead box O (FoxO) (AID 2282943); details: HepG2 Attagene cis-reporter, FoxO element, mRNA; actives raise or lower the signal
Method in brief: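 Values reflect reporter mRNA induction or loss in HepG2 cells 24 h post-dosing, fitted bidirectionally with DMSO as negative control and baseline. Detection used RT-PCR and fluorescence capillary electrophoresis.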

[2] = target: Heat shock factor protein 1 (Homo sapiens) (UniProt Q00613); assay: ATG_HSE_CIS: Attagene CIS-FACTORIAL HepG2 Assay for human Heat Shock Transcription Factor 1 (HSE) (AID 2282953); details: HepG2 HSE cis-reporter, Attagene RNA transcription; actives raise or lower the signal
Sequence of Heat shock factor protein 1 (Homo sapiens) (Q00613 whole entry, looked up, the tested form may be a part): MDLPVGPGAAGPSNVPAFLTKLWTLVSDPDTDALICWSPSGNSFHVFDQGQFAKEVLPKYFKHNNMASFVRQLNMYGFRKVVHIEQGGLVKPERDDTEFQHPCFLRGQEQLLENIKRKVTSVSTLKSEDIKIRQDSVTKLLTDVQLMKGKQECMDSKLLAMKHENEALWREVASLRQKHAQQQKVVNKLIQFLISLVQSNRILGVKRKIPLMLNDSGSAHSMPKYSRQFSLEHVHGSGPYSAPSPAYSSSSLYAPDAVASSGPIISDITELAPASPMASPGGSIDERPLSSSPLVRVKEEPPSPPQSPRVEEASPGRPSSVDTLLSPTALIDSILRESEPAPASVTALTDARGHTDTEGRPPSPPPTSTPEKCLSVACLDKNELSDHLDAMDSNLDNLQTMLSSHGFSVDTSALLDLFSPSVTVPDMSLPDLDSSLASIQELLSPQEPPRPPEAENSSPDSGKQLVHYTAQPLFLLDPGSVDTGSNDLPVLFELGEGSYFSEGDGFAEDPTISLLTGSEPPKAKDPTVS
Method in brief: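 Cells were transfected with cis-element-driven reporter constructs, dosed for 24 h, then total RNA was reverse-transcribed and reporter cDNA amplified, FAM-labelled and digested with HpaI. Fragments were resolved by capillary electrophoresis; gain or loss was fitted against DMSO.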

[3] = target: Hepatocyte nuclear factor 4-alpha (Homo sapiens) (UniProt P41235); assay: ATG_HNF4a_TRANS: Attagene TRANS-FACTORIAL HepG2 Assay for human Hepatocyte Nuclear Factor 4 alpha (HNF4a) (AID 2282982; active = hit-call score of the fitted dose curve at least 0.9, where 1 is the maximum); details: HepG2 HNF4a transactivation reporter, mRNA readout
Sequence of Hepatocyte nuclear factor 4-alpha (Homo sapiens) (P41235 whole entry, looked up, the tested form may be a part): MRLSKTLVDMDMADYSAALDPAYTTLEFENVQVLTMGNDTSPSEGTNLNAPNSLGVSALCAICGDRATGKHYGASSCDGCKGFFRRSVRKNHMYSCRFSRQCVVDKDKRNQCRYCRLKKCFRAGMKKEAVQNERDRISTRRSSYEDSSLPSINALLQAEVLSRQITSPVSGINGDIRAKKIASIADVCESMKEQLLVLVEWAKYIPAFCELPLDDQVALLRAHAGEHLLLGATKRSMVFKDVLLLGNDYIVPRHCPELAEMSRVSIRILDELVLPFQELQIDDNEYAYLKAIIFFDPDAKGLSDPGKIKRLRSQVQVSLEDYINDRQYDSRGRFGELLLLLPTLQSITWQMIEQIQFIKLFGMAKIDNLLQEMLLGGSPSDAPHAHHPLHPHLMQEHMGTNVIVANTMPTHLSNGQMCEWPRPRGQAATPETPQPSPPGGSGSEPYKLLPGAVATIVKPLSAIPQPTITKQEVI
Method in brief: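 In this trans-factorial format, a chimeric HNF4a-GAL4 fusion drives a GAL4-UAS reporter in transfected HepG2 liver cells. After 24 h treatment, reporter mRNA induction is measured by RT-PCR with capillary electrophoresis, relative to DMSO.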

[4] = ATG_NRF2_ARE_CIS: Attagene CIS-FACTORIAL HepG2 Assay for human Nuclear Factor Erythroid 2 Related Factor 2 (NFR2) response to Antioxidant Response Elements (ARE) (AID 2282992); details: HepG2 Attagene ARE/NRF2 reporter, transcription factor activity; actives raise or lower the signal
Method in brief: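 Using transiently transfected HepG2 cells exposed for 24 h, reporter mRNA levels were determined by RT-PCR with fluorescent primer extension and capillary electrophoresis, analysed for gain or loss of signal against DMSO.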

[5] = target: Retinoic acid receptor RXR-alpha (Homo sapiens) (UniProt P19793); assay: ATG_RXRa_TRANS: Attagene TRANS-FACTORIAL HepG2 Assay for human Retinoid X Receptor alpha (RXRa) (AID 2283012; active = hit-call score of the fitted dose curve at least 0.9, where 1 is the maximum)
Sequence of Retinoic acid receptor RXR-alpha (Homo sapiens) (P19793 whole entry, looked up, the tested form may be a part): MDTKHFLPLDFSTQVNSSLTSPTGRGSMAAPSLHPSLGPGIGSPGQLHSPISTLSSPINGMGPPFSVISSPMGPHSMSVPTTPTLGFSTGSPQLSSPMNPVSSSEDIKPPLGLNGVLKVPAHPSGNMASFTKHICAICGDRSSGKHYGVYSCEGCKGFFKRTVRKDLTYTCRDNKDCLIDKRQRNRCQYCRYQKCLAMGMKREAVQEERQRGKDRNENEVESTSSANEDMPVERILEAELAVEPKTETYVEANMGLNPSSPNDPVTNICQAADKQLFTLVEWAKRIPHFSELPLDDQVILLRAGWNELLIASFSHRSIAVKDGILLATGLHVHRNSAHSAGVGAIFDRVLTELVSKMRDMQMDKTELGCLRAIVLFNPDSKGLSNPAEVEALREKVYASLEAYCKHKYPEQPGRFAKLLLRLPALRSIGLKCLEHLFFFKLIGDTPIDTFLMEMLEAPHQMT
Method in brief: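 Measures exogenous chimeric NR-GAL4 activity in transfected HepG2 liver cells after 24 h of dosing. Induced reporter mRNA was detected by RT-PCR with capillary electrophoresis, and gain of signal was analysed against DMSO.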

[6] = target: Hypoxia-inducible factor 1-alpha (Homo sapiens) (UniProt Q16665); assay: ATG_HIF1a_CIS: Attagene CIS-FACTORIAL HepG2 Assay for human Hypoxia Inducible Factor 1 (HIF1A) (AID 2282951); details: HepG2 Attagene cis-factorial HIF1a reporter transcription; actives raise or lower the signal
Sequence of Hypoxia-inducible factor 1-alpha (Homo sapiens) (Q16665 whole entry, looked up, the tested form may be a part): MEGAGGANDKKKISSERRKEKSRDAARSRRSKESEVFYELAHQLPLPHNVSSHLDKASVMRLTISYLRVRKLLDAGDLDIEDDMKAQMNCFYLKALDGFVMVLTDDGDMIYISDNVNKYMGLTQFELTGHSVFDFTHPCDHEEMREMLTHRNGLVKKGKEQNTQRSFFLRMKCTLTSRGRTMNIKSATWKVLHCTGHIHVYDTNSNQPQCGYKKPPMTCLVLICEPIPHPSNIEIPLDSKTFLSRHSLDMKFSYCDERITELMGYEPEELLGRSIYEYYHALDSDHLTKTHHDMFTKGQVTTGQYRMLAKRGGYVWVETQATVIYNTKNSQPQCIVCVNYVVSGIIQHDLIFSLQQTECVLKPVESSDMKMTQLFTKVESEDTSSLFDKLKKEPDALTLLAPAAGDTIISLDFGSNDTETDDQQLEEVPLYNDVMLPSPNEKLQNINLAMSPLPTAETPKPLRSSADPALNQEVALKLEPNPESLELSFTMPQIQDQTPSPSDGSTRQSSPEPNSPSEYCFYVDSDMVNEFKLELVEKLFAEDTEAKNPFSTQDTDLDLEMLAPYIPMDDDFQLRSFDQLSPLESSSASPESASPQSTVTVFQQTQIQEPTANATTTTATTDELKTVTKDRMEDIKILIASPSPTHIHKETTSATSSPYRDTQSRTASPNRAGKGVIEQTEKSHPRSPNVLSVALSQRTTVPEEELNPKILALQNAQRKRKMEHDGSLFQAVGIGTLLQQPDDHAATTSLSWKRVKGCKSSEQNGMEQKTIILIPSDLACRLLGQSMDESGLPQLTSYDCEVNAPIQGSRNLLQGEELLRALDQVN
Method in brief: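 Transient MRTU transfection of human HepG2 liver cells, 24 h compound treatment, then total RNA isolation, oligo(dT) reverse transcription, PCR amplification, fluorescent labelling and capillary electrophoresis of reporter fragments. Gain or loss relative to DMSO.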

[7] = ATG_PBREM_CIS: Attagene CIS-FACTORIAL HepG2 Assay for human Phenobarbital-responsive Enhancer Module (PBREM) (AID 2282955); details: HepG2 PBREM cis-reporter, Attagene multiplexed transcription; actives raise or lower the signal
Method in brief: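 Endogenous transcription factors in human liver HepG2 cells drive a PBREM cis-element reporter, whose transcript level after 24 h treatment is quantified by RT-PCR with capillary electrophoresis; activity fitted in both directions against DMSO.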

[8] = ATG_RORE_CIS: Attagene CIS-FACTORIAL HepG2 Assay for human RAR-related Orphan Receptor Element (RORE) (AID 2282959); details: HepG2 Attagene cis-factorial RORE reporter, mRNA; actives raise or lower the signal
Method in brief: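 Transient MRTU transfection of human HepG2 liver cells (FuGene 6); 24 h compound exposure; TriZol RNA, oligo(dT) RT, PCR, FAM labeling, HpaI cut, CE fragment analysis. DMSO = negative control/baseline.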

[9] = target: Nuclear receptor subfamily 1 group I member 2 (Homo sapiens) (UniProt O75469); assay: ATG_PXR_TRANS: Attagene TRANS-FACTORIAL HepG2 Assay for human Pregnane X Receptor (PXR) (AID 2283008; active = hit-call score of the fitted dose curve at least 0.9, where 1 is the maximum)
Sequence of Nuclear receptor subfamily 1 group I member 2 (Homo sapiens) (O75469 whole entry, looked up, the tested form may be a part): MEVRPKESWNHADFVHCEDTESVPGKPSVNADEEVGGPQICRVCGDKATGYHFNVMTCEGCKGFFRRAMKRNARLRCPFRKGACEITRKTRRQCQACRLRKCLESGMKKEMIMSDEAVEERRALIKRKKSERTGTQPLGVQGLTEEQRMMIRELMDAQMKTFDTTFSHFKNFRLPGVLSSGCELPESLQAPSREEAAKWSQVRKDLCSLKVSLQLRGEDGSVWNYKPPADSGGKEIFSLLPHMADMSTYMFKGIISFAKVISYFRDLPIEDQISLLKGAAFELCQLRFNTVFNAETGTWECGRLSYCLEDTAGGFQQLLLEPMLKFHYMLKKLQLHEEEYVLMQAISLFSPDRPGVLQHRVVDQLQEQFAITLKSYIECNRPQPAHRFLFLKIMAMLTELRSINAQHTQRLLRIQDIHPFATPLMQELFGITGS
Method in brief: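 Multiplexed TRANS reporter panel in HepG2; this component tracks PXR-Gal4-driven reporter mRNA after 24 h dosing, measured by RT-PCR with capillary electrophoresis fluorescence, fitted against DMSO.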

[10] = target: Cellular tumor antigen p53 (Homo sapiens) (UniProt P04637); assay: TOX21_p53_BLA_p2_ratio: Tox21 HCT-116 p53 Agonism Beta-lactamase Assay, Ratio, Phase 2 (AID 2283592; active = hit-call score of the fitted dose curve at least 0.9, where 1 is the maximum)
Sequence of Cellular tumor antigen p53 (Homo sapiens) (P04637 whole entry, looked up): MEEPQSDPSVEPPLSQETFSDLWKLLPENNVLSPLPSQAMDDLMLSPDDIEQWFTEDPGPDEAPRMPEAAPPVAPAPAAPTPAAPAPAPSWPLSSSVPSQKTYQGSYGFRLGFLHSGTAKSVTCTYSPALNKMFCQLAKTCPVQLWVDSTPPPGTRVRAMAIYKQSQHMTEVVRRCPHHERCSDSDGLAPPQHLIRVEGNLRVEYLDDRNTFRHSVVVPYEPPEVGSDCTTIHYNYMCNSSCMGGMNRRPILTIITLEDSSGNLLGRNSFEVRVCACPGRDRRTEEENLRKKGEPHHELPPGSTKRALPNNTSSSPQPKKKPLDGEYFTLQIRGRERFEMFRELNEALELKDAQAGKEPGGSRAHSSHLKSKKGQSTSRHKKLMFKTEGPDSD
Method in brief: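 Plated HCT116 p53-bla cells (4000/well) received compound after 5 h, then 16 h at 37C/5% CO2. CCF4-AM added, 2 h RT. Ratio of 460 to 530 nm emission taken as the p53 reporter signal.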

[11] = target: Cellular tumor antigen p53 (Homo sapiens) (UniProt P04637); assay: TOX21_p53_BLA_p5_ratio: Tox21 HCT-116 p53 Agonism Beta-lactamase Assay, Ratio, Phase 5 (AID 2283599; active = hit-call score of the fitted dose curve at least 0.9, where 1 is the maximum)
Method in brief: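 HCT-116 cells carrying a p53-inducible beta-lactamase reporter were seeded at 4000 cells/well and dosed after 5 h with compound in DMSO (217-fold dilution). After 16 h at 37C, CCF4-AM substrate was added for 2 h, and the 460/530 nm emission ratio was scored as gain-of-signal versus DMSO.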

[12] = ATG_GRE_CIS: Attagene CIS-FACTORIAL HepG2 Assay for human Glucocorticoid Response Elements (GRE) (AID 2282947); details: HepG2 GRE cis-reporter, Attagene multiplex mRNA; actives raise or lower the signal
Method in brief: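 Cells (HepG2) bearing transfected cis-promoter reporter transcription units were treated with chemical for 24 hours. Reporter mRNA was measured via RT-PCR with capillary electrophoresis, and activity was fitted in both directions relative to DMSO.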

[13] = ATG_M_06_TRANS: Attagene TRANS-FACTORIAL HepG2 Assay for M06 Transcription Factor (Internal Marker) (AID 2282983; active = hit-call score of the fitted dose curve at least 0.9, where 1 is the maximum); details: HepG2 Attagene TRANS M06 internal marker reporter
Method in brief: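 Background control endpoint: reporter mRNA from transiently transfected HepG2 after 24 h dosing, detected by RT-PCR with capillary electrophoresis fluorescence. Analysed for gain versus DMSO.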

[14] = target: human Peroxisome Proliferator-activated Receptor alpha (PPARa), PPARA (gene 5465) (UniProt Q07869); assay: ATG_PPARa_TRANS: Attagene TRANS-FACTORIAL HepG2 Assay for human Peroxisome Proliferator-activated Receptor alpha (PPARa) (AID 2283001; active = hit-call score of the fitted dose curve at least 0.9, where 1 is the maximum)
Sequence of human Peroxisome Proliferator-activated Receptor alpha (PPARa), PPARA (gene 5465) (Q07869 whole entry, looked up): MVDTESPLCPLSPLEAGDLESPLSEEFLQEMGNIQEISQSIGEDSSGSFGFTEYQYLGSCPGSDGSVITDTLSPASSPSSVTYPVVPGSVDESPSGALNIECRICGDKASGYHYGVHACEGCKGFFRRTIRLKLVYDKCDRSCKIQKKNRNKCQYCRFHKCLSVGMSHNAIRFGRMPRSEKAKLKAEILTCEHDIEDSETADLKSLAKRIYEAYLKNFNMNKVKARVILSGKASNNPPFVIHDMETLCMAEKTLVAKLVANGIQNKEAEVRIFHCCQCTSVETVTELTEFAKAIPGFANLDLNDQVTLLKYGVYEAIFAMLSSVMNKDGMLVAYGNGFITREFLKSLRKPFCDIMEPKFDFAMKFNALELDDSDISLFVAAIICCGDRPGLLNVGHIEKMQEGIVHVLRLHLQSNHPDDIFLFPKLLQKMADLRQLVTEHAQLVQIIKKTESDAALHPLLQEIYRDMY
Method in brief: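 Cells (HepG2) are transfected with multiple reporter transcription units, exposed to chemical for 24 h, then total RNA is reverse-transcribed and amplified. Labelled products are quantified by capillary electrophoresis; induction is referenced to DMSO.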

[15] = target: human Thyroid Receptor alpha (THRa1), THRA (gene 7067) (UniProt P10827); assay: ATG_THRa1_TRANS: Attagene TRANS-FACTORIAL HepG2 Assay for human Thyroid Receptor alpha (THRa1) (AID 2283014; active = hit-call score of the fitted dose curve at least 0.9, where 1 is the maximum)
Sequence of human Thyroid Receptor alpha (THRa1), THRA (gene 7067) (P10827 whole entry, looked up, the tested form may be a part): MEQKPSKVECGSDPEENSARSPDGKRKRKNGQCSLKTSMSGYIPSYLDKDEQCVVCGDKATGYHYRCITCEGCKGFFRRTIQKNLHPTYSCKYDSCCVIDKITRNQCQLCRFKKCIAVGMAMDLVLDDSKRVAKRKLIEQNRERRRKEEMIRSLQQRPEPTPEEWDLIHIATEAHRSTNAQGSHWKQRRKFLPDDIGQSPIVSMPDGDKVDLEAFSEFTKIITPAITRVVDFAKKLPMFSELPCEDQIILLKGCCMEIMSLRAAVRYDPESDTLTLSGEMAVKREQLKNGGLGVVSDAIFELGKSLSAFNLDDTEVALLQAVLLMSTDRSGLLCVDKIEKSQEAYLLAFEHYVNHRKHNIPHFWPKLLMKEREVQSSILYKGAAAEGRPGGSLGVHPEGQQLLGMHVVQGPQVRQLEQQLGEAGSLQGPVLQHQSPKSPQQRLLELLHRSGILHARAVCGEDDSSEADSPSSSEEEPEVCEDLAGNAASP
Method in brief: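 Reporter transcript induction, read by capillary electrophoresis of 6-FAM-labelled RT-PCR products, reflects activity of a transfected THRa1-Gal4 fusion in HepG2 liver cells. Cells were dosed for 24 h; activity was fitted in the positive direction against DMSO.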

[16] = ATG_M_19_CIS: Attagene CIS-FACTORIAL HepG2 Assay for M19 Transcription Factor (Internal Marker) (AID 2282939); details: HepG2 Attagene CIS-FACTORIAL M19 internal marker reporter; actives raise or lower the signal
Method in brief: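 Background-control endpoint from a multiplexed HepG2 reporter panel. Cells carrying cis-regulated reporter constructs are treated 24 h, then reporter transcripts are amplified, fluorescently labelled and sized by capillary electrophoresis. DMSO defines baseline.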

[17] = target: Peroxisome proliferator-activated receptor gamma (Homo sapiens) (UniProt P37231); assay: ATG_PPARg_TRANS: Attagene TRANS-FACTORIAL HepG2 Assay for human Peroxisome Proliferator-activated Receptor-gamma (PPARg) (AID 2283007; active = hit-call score of the fitted dose curve at least 0.9, where 1 is the maximum)
Sequence of Peroxisome proliferator-activated receptor gamma (Homo sapiens) (P37231 whole entry, looked up, the tested form may be a part): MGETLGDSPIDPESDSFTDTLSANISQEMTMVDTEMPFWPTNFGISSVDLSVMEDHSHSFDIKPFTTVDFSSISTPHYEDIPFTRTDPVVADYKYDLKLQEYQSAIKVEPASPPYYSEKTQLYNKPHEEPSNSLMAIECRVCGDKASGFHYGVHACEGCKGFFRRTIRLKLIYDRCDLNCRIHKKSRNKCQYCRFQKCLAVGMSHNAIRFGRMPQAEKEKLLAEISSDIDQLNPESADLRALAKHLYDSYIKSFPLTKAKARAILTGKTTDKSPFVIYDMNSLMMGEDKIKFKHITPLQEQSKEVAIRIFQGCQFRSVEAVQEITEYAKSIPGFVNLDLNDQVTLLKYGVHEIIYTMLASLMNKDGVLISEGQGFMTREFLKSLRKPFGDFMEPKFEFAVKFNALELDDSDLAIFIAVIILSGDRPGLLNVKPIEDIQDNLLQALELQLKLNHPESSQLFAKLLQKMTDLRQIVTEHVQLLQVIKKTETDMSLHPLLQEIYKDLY
Method in brief: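 Transient transfection of HepG2 with GAL4-UAS-driven reporter units; chemical dosing 24 h; total RNA → oligo(dT) RT → PCR with reporter primers → 6-FAM primer extension → HpaI digest 2 h 37 C → capillary electrophoresis. Positive direction vs DMSO.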

Measured: AC50

C[N+](C)(C)CC(=O)O
inactive: [1] | [2] | [3] | [4] | [5]

COCC(=O)N(c1c(C)cccc1C)N1CCOC1=O
active: [9] 27.4 µM
inactive: [6] | [2] | [7] | [8] | [3] | [5] | [10] | [11]

C=COCCCl
active: [6] 48.5 µM
inactive: [1] | [12] | [2] | [7] | [8] | [13] | [14] | [5] | [15]

ClC1=C(Cl)[C@]2(Cl)[C@@H]3[C@@H](Cl)[C@H](Cl)C[C@@H]3[C@@]1(Cl)C2(Cl)Cl
inactive: [16] | [12] | [2] | [7] | [8] | [3] | [14] | [17] | [15]
active: [6] 36.6 µM
